Screening data deposited in PubChem by several laboratories.
Only some compounds are listed: those with a hit (about 3% of all), similar ones and a draw of the others.
PAX8 reporter – inhibitors of PAX8-driven TPO luciferase reporter, primary screen, RMG-I cells, single concentration; SteadyGlo, 24 h; inhibition, % at 12.6 µM; 1.2% of 360,000 active; AID 652154, 2013;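 active = mean replicate inhibition at least 60% with every replicate also reaching 60%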;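 note: luciferase light reporting Pax8 driven TPO promoter activity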
Peg3 prom inh – Peg3 promoter-driven luciferase inhibitors, primary screen, cell-based, HeLa, luciferase luminescence; HeLa PEG-Prom luciferase reporter, overnight; inhibition, % at 20 µM; 1.7% of 360,000 active;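 active = inhibition of at least 50% at 20 µM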
EWS-Fli block – EWS/Fli-driven NR0B1 reporter inhibitors, primary screen, A673 cells, NR0B1 luciferase, luminescence, MLPCN library; viability-normalised; inhibition, % at 12.6 µM; 0.67% of 350,000 active; AID 651661, 2012;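 active = mean inhibition of at least 50% after viability correction, with every replicate also passing that limit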;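 note: firefly luciferase signal divided by Alamar Blue viability fluorescence both relative to DMSO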
MITF TRPM1 inh – inhibitors of MITF-dependent TRPM1 promoter reporter, primary screen, cell-based, SK-MEL-5, single point, luciferase; SK-MEL-5 TRPM1 promoter luciferase, 24 h; inhibition, % at 12.5 µM; 0.83% of 330,000 active; AID 488899, 2010;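 active = mean inhibition across replicates of 60% or more, whatever share of single replicates reaches that level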
Shn3 3UTR inh – reduction of Shn3 3'UTR firefly luciferase signal, primary screen, Schnurri-3 inhibitor project, cell-based, Clone20 osteoblasts, set 2. Clone20 osteoblast Shn3 3'UTR firefly luciferase, 24 h. inhibition, % at 12.5 µM. 0.52% of 360,000 active;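 active = mean inhibition of at least 75% with every replicate also reaching 75%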
ABHD5 PLIN5 PPI – ABHD5-PLIN5 interaction inhibitors, primary screen, cell lysate, split luciferase complementation, luminescence | Perilipin-5 (Homo sapiens) + 1-acylglycerol-3-phosphate O-acyltransferase ABHD5 (Homo … | AID 602281, 2012 | 0.78% of 360,000 active | Split G. princeps luciferase complementation, 4 h | inhibition, % at 4 µM;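 active = inhibition above the mean inhibition across every tested compound plus 3 SD, cut at about 22% in these data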
Target sequence (Q00G26 whole entry, looked up): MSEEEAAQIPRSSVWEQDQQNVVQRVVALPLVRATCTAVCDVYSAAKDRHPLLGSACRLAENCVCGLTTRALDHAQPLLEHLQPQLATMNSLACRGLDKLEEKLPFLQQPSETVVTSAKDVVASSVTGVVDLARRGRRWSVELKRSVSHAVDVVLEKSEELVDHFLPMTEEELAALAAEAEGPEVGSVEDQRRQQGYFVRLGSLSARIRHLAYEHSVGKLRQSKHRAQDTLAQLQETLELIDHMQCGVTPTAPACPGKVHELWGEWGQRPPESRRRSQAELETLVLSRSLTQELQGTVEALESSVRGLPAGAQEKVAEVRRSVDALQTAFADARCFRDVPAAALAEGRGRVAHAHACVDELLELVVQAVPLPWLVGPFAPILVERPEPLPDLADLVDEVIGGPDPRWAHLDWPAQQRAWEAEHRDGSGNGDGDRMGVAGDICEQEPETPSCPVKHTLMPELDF
Target sequence (Q8WTS1 whole entry, looked up): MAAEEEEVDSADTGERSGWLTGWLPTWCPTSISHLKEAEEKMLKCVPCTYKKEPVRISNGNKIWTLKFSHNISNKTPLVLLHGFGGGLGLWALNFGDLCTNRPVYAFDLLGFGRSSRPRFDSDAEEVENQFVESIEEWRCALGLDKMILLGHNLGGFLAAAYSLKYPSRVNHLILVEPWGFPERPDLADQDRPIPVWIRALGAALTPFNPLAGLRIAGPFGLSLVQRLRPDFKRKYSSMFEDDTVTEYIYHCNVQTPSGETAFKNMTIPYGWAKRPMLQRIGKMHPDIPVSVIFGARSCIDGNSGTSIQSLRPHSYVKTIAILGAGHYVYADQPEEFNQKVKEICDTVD
A number is an active result; i = inactive; nt = not tested or not shown.

SMILES	PAX8 reporter	Peg3 prom inh	EWS-Fli block	MITF TRPM1 inh	Shn3 3UTR inh	ABHD5 PLIN5 PPI
COc1ccc(OC)c(NC(=O)CSc2ncnc3c2cnn3-c2ccccc2Cl)c1	nt	i	nt	i	89	i
Cc1cc(C(C)(C)C)cc(C)c1Cn1c2[n+](c3ccc(C(F)(F)F)cc31)CCCCC2	90	56	i	84	i	i
C[C@@H]1CCCCO[C@@H](CN(C)C(=O)Cc2ccccc2)[C@H](C)CN([C@@H](C)CO)C(=O)c2cc(NS(=O)(=O)c3ccc(F)cc3)ccc2O1	i	nt	i	nt	nt	nt
S=C(Nc1cccc(Cl)c1)N(CCCN1CCCC1)Cc1cccn1Cc1ccc(Cl)cc1	i	100.1	i	i	i	i
CCNC(=O)C[C@H]1C=C[C@@H](NS(=O)(=O)c2ccc(F)cc2)[C@H](CO)O1	i	nt	i	nt	nt	nt
COc1ccc(NC(=S)N(CCCN2CCOCC2)Cc2ccccn2)cc1	i	i	i	i	i	i
O=C(CC1C[C@H](C(=O)N2CCOCC2)[C@@]2(CCC3CCCC3)c3[nH]c4ccccc4c3CCN2C1=O)NCc1cccc(C(F)(F)F)c1 (stereo not given in full)	i	90	i	i	i	i
COc1cc(/C=N\NC(=O)c2ccc(-c3ccccc3)cc2)cc(OC)c1OC(C)=O	100	i	nt	i	i	i
O=C(CSc1nc2ccc(Cl)cc2[nH]1)NCc1ccco1	nt	i	nt	i	i	i
Cc1ccccc1COc1cccc(/C=N/NC(=O)c2nnn(-c3nonc3N)c2C)c1	i	74	nt	i	i	i
CCOC(=O)CSC1=NC(=O)/C(=C\c2ccc(OC(C)=O)cc2)S1	nt	53.4	nt	78.7	i	i
C[C@H](CO)N1C[C@H](C)[C@@H](CN(C)Cc2ccc(Cl)c(Cl)c2)Oc2ccc(NC(=O)Cn3cnnn3)cc2C1=O	i	i	i	i	i	i
Cc1nc2c(=O)n(C)c(=O)n(C)c2nc1Cl	111	108	59	i	97	i
CC(C)OC(=O)C1=C(N)N2C(=O)CSC2=C(C(=O)OC(C)C)C1	i	52	nt	i	i	i
Cc1ccccc1C(=O)Nc1c(C(=O)N(CCN(C)C)Cc2ccco2)oc2ccccc12	i	i	i	i	i	i
Cc1cc[n+](CC(=O)c2ccc3c(c2)OCCO3)cc1	i	i	i	i	i	i
CN1CCN(c2ccc(-c3cc(NC=O)c4ncc(-c5ccc(F)c(Cl)c5)n4c3)cc2)CC1	i	96	i	nt	i	i
c1csc(CNc2ncnc3sccc23)c1	nt	i	nt	i	89	i
C[C@H]1CN([C@@H](C)CO)C(=O)c2cc(NS(C)(=O)=O)ccc2O[C@H]1CN(C)Cc1ccc(C(=O)Nc2ccccc2N)cc1	nt	nt	i	nt	nt	nt
C[C@H]1CN([C@@H](C)CO)C(=O)c2cccc(NC(=O)c3nc4ccccc4s3)c2O[C@@H]1CN(C)Cc1ccc(-c2ccccc2)cc1	nt	nt	i	nt	nt	nt
O=C(CSc1nc2scc(-c3ccco3)c2c(=O)n1-c1ccccc1)NCC1CCCO1 (stereo not given)	nt	i	nt	i	i	56
O=C(C[C@H]1CC[C@H]2[C@@H](COC[C@H](O)CN2Cc2ccc(Cl)cc2)O1)Nc1nccs1	i	nt	i	nt	nt	nt
C[C@H]1COC2=C1C(=O)C(=O)c1c2ccc2c1CCCC2(C)C	nt	i	nt	84	i	i
CC1(C)Cc2c(c(N3CCOCC3)nc3sc4c(NCCN)ncnc4c23)CO1	i	100	i	70	i	i
COc1cccc(CNc2nc3cc(-c4ccccc4)sc3c(=O)n2C)c1	i	i	i	nt	i	i
SMILES	PAX8 reporter	Peg3 prom inh	EWS-Fli block	MITF TRPM1 inh	Shn3 3UTR inh	ABHD5 PLIN5 PPI
Cc1nnnn1/C(=C\c1ccccc1)C(=O)OCC(=O)Nc1cccc(S(=O)(=O)N(C)C)c1	i	106	i	i	i	50
c1ccc(-c2cccc(-c3ccccn3)n2)nc1	nt	i	i	i	88	i
Oc1ccc(F)c2cccnc12	94.5	i	i	i	i	i
COc1cc(/C=N/NC(=O)c2ccc3nc[nH]c3c2)cc(OC)c1OC(C)=O	i	i	i	nt	i	i
O=C(Nc1cccc(F)c1)N1CCCCN2[C@H](CO)[C@@H](c3ccc(-c4ccccc4F)cc3)[C@H]2C1	94	nt	i	nt	nt	nt
COc1cc(NC(=O)CSc2ncnc3c2cnn3Cc2ccccc2)cc(OC)c1	nt	i	nt	i	i	i
O=C(/C=C/c1cccs1)NC(=S)NNC(=O)c1ccccc1O	89	i	52	i	i	i
CC(C)CC#Cc1cnc2c(c1)C(=O)N([C@@H](C)CO)C[C@@H](C)[C@@H](CN(C)C(=O)CC1CC1)O2	nt	nt	i	nt	nt	nt
COc1ccccc1N=Nc1nc(-c2ccccc2)c(-c2ccccc2)[nH]1	i	i	nt	i	i	i
CC[n+]1c(/C=C/Nc2ccccc2)sc2ccccc21	i	i	nt	i	91.7	i
CO[C@@]12[C@H](COC(N)=O)C3=C(C(=O)C(C)=C(N)C3=O)N1C[C@@H]1N[C@@H]12	i	i	i	i	i	i
C[C@H]1CN([C@@H](C)CO)C(=O)c2cccc(NC(=O)c3cnccn3)c2O[C@@H]1CN(C)S(=O)(=O)c1ccccc1	i	nt	i	nt	nt	nt
C[C@@H]1CN([C@H](C)CO)S(=O)(=O)c2ccc(C3=CCCC3)cc2O[C@@H]1CN(C)C	nt	nt	i	nt	nt	nt
CCOC(=O)SC1=N/C(=C\c2ccc(N(C)C)cc2)C(=O)S1	nt	i	i	i	i	i
CC=Cc1ccc2n(c1=O)C[C@@H]1[C@@H](CO)[C@H](C(=O)NCc3ccccc3Cl)N(S(C)(=O)=O)[C@H]21 (mixture of isomers)	i	nt	i	nt	nt	nt
O=C(Nc1cc(-c2nc3ncccc3o2)ccc1Cl)c1ccc([N+](=O)[O-])o1	i	88	i	79	i	i
O=C1C2C3C=CC(C4CC34)C2C(=O)N1/N=C/c1ccc(-c2ccc([N+](=O)[O-])cc2)o1 (stereo not given)	i	i	i	i	i	i
COc1ccccc1[C@]1(C)ON(c2ccccc2C(F)(F)F)C1=O	i	82	i	i	i	i
